From PubChem
A selection: hits, their analogues and other compounds. The true share with any hit is near 3.3%.
eIF4E-4G inh – eIF4E/eIF4G interaction inhibition in translation initiation; TR-FRET eIF4E-eIF4GI(517-606) binding, 2 h; inhibition, % at 21.7 µM; actives 0.37% (n = 220,000); P63073+Q04637; AID 782;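 also: 0% = full FRET control wells and 100% = background wells lacking eIF4GI fragment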
Mcl1 Noxa PPI – disrupts binding of human Mcl-1 to Noxa peptide | Q07820 | TR-FRET Mcl-1/Noxa peptide binding, 2 h | inhibition, % at 21.7 µM | actives 1.5% (n = 220,000);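 active = compounds that cut the protein-peptide binding signal by more than 50% relative to plate controls in a single-dose test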;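 also: His-tagged Mcl-1 with rhodamine Noxa BH3 peptide and terbium anti-His antibody; 0% = Mcl-1 plus Noxa peptide wells and 100% = peptide-only wells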
14-3-3 Bad inh – disrupts binding of bovine 14-3-3 zeta to phospho-Bad peptide | P63103 | TR-FRET 14-3-3zeta/Dy647-pBad peptide displacement, 1 h | inhibition, % at 21.7 µM | actives 0.71% (n = 220,000) | AID 781;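 active = inhibition above about 70%, limit read from the data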;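 also: 0% = full 14-3-3 plus peptide FRET controls and 100% = background without 14-3-3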
Target sequence (P63103 whole entry, looked up): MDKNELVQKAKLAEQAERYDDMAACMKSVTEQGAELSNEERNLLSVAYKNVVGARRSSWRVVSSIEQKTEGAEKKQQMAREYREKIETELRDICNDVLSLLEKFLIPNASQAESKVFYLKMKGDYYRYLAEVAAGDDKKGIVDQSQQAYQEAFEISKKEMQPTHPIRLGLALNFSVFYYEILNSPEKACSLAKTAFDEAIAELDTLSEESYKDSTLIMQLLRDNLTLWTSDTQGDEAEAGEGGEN
NCF1 inh – p47phox (human) inhibition; P14598; actives 0.53% (n = 220,000); p47phox/p22phox peptide binding, fluorescence polarization, 2 h; inhibition, % at 24.7 µM;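 also: 0% = p47phox with labelled peptide and 100% = labelled peptide alone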
Target sequence (P14598 whole entry, looked up): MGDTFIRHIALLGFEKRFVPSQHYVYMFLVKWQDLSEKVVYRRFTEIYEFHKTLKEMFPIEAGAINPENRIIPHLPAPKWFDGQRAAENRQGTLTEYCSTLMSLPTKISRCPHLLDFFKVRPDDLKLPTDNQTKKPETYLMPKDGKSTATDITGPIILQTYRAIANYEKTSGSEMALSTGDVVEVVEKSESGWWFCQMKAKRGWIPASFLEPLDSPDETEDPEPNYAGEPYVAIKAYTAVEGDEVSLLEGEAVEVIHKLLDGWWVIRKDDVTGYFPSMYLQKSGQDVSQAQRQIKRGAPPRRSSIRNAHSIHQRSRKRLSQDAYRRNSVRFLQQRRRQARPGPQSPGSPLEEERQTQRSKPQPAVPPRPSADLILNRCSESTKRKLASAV
Mcl1-Bid inh – Mcl-1/Bid interaction inhibition; Q07820; TR-FRET Mcl-1/Bid-Dy647 peptide binding, 1536-well; inhibition, % at 21.7 µM; actives 0.97% (n = 220,000); AID 1021;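 active = compounds that cut the binding signal by more than half at the single screening dose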;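 also: His-tagged Mcl-1 with europium anti-His antibody binding Bid BH3 peptide; 0% = Mcl-1 plus peptide wells and 100% = peptide-only wells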
Bim-Mcl-1 – disrupts Bim peptide binding to human Mcl-1. Bead-based flow cytometry, Bim peptide-Mcl-1 binding. actives 0.1% (n = 190,000). Q07820. AID 1009. inhibition, % at 10 µM; in the data active = inhibition above about 40%;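 also: 0% = no compound tracer wells and 100% = peptide blocker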
Numbers without * were called inactive.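 The calls were made as follows, unless noted: active = inhibition above about 30% (limit read from the data); inactive = the rest.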

`COc1cc(/C=C(/NC(=O)c2ccccc2)C(=O)N2CCN(C)CC2)c([N+](=O)[O-])cc1OC` gave eIF4E-4G inh -3.8, Mcl1 Noxa PPI 5.7, 14-3-3 Bad inh 11.3, NCF1 inh 36.4*, Mcl1-Bid inh 3.7 and Bim-Mcl-1 -7.0.
`CS(=O)(=O)N(CC(=O)NCCC1=CCCCC1)C1CCCCC1` gave eIF4E-4G inh 1.9, Mcl1 Noxa PPI 4.7, 14-3-3 Bad inh -4.7, NCF1 inh -0.5, Mcl1-Bid inh 0.0 and Bim-Mcl-1 0.0.
`CCOc1ccccc1CN1CCN(S(=O)(=O)CC)CC1` gave eIF4E-4G inh -4.2, Mcl1 Noxa PPI 20.3, 14-3-3 Bad inh 94.5*, NCF1 inh 11.6, Mcl1-Bid inh 38.8 and Bim-Mcl-1 2.0.
O=[N+]([O-])c1ccccc1NC(=S)N/N=C/c1ccc(O)c(O)c1 was read as eIF4E-4G inh -6.0, Mcl1 Noxa PPI 54.7*, 14-3-3 Bad inh -10.2, NCF1 inh 2.5, Mcl1-Bid inh -97.1 and Bim-Mcl-1 0.0.
Screening O=C(O)c1ccc2c(=O)n3cc(C(=O)c4ccccc4O)cc(Cl)c3nc2c1 returned eIF4E-4G inh -3.3, Mcl1 Noxa PPI 60.4*, 14-3-3 Bad inh 1.4, NCF1 inh -24.9 and Mcl1-Bid inh -93.7.
Screening CCOc1cc(Br)c(Br)c(C=Nc2ccc(NC(C)=O)cc2)c1O returned eIF4E-4G inh 3.9, Mcl1 Noxa PPI 51.0*, 14-3-3 Bad inh 44.2, NCF1 inh -192.7, Mcl1-Bid inh 6.0 and Bim-Mcl-1 4.0.
`CCN1CNC(=S)N(C(C)c2ccccc2)C1` (centres undefined) gave eIF4E-4G inh -2.9, Mcl1 Noxa PPI 5.2, 14-3-3 Bad inh -0.1, NCF1 inh -5.8, Mcl1-Bid inh -45.9 and Bim-Mcl-1 -8.0.
Screening Cc1ccc(C(C)C)c(OCCN(C)C)c1 returned eIF4E-4G inh 3.8, Mcl1 Noxa PPI 24.5, 14-3-3 Bad inh 22.0, NCF1 inh -0.1, Mcl1-Bid inh 59.5* and Bim-Mcl-1 -7.0.
Screening CCOc1ccc(CCNC(=O)CCC(=O)Nc2ccc3nc(N4CCN(C)CC4)cc(C)c3c2)cc1OCC returned eIF4E-4G inh 1.9, Mcl1 Noxa PPI 9.2, 14-3-3 Bad inh 91.1*, NCF1 inh -7.6, Mcl1-Bid inh -37.7 and Bim-Mcl-1 0.0.
For O=[N+]([O-])c1cc(/C=N/Nc2nc3ccccc3[nH]2)c(O)cc1O the results were eIF4E-4G inh 9.7, Mcl1 Noxa PPI 74.7*, 14-3-3 Bad inh 1.4, NCF1 inh -23.1, Mcl1-Bid inh -130.5 and Bim-Mcl-1 0.0.
For CCOC(=O)c1sc(N/N=C/c2ccccc2)nc1C the results were eIF4E-4G inh 0.2, Mcl1 Noxa PPI 22.7, 14-3-3 Bad inh 1.4, NCF1 inh -15.2, Mcl1-Bid inh -2.6 and Bim-Mcl-1 -11.0.
`CCOC(=O)C1CCN(Cc2ccc(Cl)c(Cl)c2)CC1` gave eIF4E-4G inh 3.9, Mcl1 Noxa PPI 19.9, 14-3-3 Bad inh 27.9, NCF1 inh -12.0, Mcl1-Bid inh 9.8 and Bim-Mcl-1 -3.0.
For CCc1nnc(NC(=O)c2ccc(-c3cc(C(F)(F)F)ccc3Cl)o2)s1 the results were eIF4E-4G inh -14.7, Mcl1 Noxa PPI -2.2, 14-3-3 Bad inh -8.0, NCF1 inh -27.6, Mcl1-Bid inh -7.7 and Bim-Mcl-1 -1.0.
For COc1ccc(C(=O)Nc2ccccc2C(=O)NC(Cc2ccc(O)cc2)C(=O)NNC(=O)c2ccccc2)cc1 (centres undefined) the results were eIF4E-4G inh -8.8, Mcl1 Noxa PPI 15.5, 14-3-3 Bad inh -5.6, NCF1 inh -3.6, Mcl1-Bid inh -9.6 and Bim-Mcl-1 0.0.
O=C(Nc1cccc([N+](=O)[O-])c1)c1cccc(C(=O)Nc2cccc([N+](=O)[O-])c2)c1 was read as eIF4E-4G inh 35.2*, Mcl1 Noxa PPI 61.5*, 14-3-3 Bad inh 60.7, NCF1 inh 40.8* and Mcl1-Bid inh 52.9*.
`CCOC(=O)c1ccc(NC(=O)Nc2ccon2)cc1` gave eIF4E-4G inh 2.4, Mcl1 Noxa PPI -2.9, 14-3-3 Bad inh -6.5, NCF1 inh -7.4 and Mcl1-Bid inh -7.1.
Cc1ccc(C(=O)Nc2ccnc(-c3ccncc3)n2)cc1 was read as eIF4E-4G inh 5.8, Mcl1 Noxa PPI 4.2, 14-3-3 Bad inh -12.9, NCF1 inh -8.6, Mcl1-Bid inh -26.4 and Bim-Mcl-1 1.0.
`COc1cc(/C=N/NC(=O)c2ccc(COc3ccccc3Cl)o2)cc(Br)c1O` gave eIF4E-4G inh 11.7, Mcl1 Noxa PPI 72.6*, 14-3-3 Bad inh 37.7, NCF1 inh 15.1, Mcl1-Bid inh 40.4 and Bim-Mcl-1 -19.0.
Screening CN(CCOC(=O)/C=C/c1ccccc1)C(C)(C)C returned eIF4E-4G inh 1.2, Mcl1 Noxa PPI 5.1, 14-3-3 Bad inh -15.6, NCF1 inh 5.0, Mcl1-Bid inh 5.3 and Bim-Mcl-1 -2.0.
Screening CC(C)CNC(=O)c1cccc(NC(=O)c2ccc(Cl)c([N+](=O)[O-])c2)c1 returned eIF4E-4G inh 10.3, Mcl1 Noxa PPI 4.6, 14-3-3 Bad inh -1.6, NCF1 inh -7.8, Mcl1-Bid inh -14.5 and Bim-Mcl-1 45.0*.
`O=C1CC2c3ccccc3C1C1C(=O)N(CCc3ccccc3)C(=O)C21` (centres undefined) gave eIF4E-4G inh 1.1, Mcl1 Noxa PPI -7.9, 14-3-3 Bad inh -7.0, NCF1 inh -18.4, Mcl1-Bid inh -21.1 and Bim-Mcl-1 -1.0.
`C/C(=N\NC(=O)c1ccccc1O)C1C(=O)c2ccccc2C1=O` gave eIF4E-4G inh 1.2, Mcl1 Noxa PPI 65.9*, 14-3-3 Bad inh 10.3, NCF1 inh -30.4, Mcl1-Bid inh -91.6 and Bim-Mcl-1 -1.0.
For O=C(CN1CCN(Cc2ccc(Cl)cc2)CC1)N/N=C/c1ccccc1F the results were eIF4E-4G inh 5.2, Mcl1 Noxa PPI 3.6, 14-3-3 Bad inh 3.5, NCF1 inh -3.7 and Mcl1-Bid inh -8.6.
C/C(Cn1cnc([N+](=O)[O-])n1)=N\NC(=O)c1ccc(O)cc1O was read as eIF4E-4G inh 0.3, Mcl1 Noxa PPI 24.6, 14-3-3 Bad inh -6.4, NCF1 inh -3.8, Mcl1-Bid inh -43.5 and Bim-Mcl-1 1.0.
Screening CNCc1ccccc1OCc1ccccc1F returned eIF4E-4G inh 1.4, Mcl1 Noxa PPI 73.6*, 14-3-3 Bad inh -8.1, NCF1 inh -6.8, Mcl1-Bid inh -2.8 and Bim-Mcl-1 3.0.
Screening COc1ccc(C(=O)NCC(=O)N/N=C/C=C/c2ccccc2)cc1OC returned eIF4E-4G inh -3.5, Mcl1 Noxa PPI 14.1, 14-3-3 Bad inh -8.2, NCF1 inh -3.5, Mcl1-Bid inh -40.5 and Bim-Mcl-1 2.0.
`O=C(c1cc([N+](=O)[O-])cc([N+](=O)[O-])c1)N1CCOCC1` gave eIF4E-4G inh -6.9, Mcl1 Noxa PPI -1.7, 14-3-3 Bad inh 13.3, NCF1 inh -5.8, Mcl1-Bid inh -12.8 and Bim-Mcl-1 -6.0.
Screening CNc1nc(-c2ccccc2)[n+](-c2ccc(C)cc2)s1 returned eIF4E-4G inh 39.5*, Mcl1 Noxa PPI -6.5, 14-3-3 Bad inh 46.9, NCF1 inh 93.8*, Mcl1-Bid inh -29.4 and Bim-Mcl-1 -4.0.
